Experimental data as given in PubChem BioAssay (NCI).
The panel holds about 79,000 compounds, 15% with a hit somewhere; the sample as a whole holds those more often. Calls of active or inactive are those of the source. Rule as the data show it: active = growth inhibition above about 70%; inactive = the rest.

Legend:
[1] = NCI Yeast Anticancer Drug Screen. Data for the rad52 strain (AID 147);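 also: 0% = growth of vehicle-treated control cultures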; conditions: S. cerevisiae rad52 mutant growth inhibition, active compounds read high
Summary of the method: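 Read-out: growth inhibition versus vehicle-treated controls. Cells were a DNA repair-deficient yeast strain treated with compounds.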

[2] = NCI Yeast Anticancer Drug Screen. Data for the wt1 strain (AID 149);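 also: 0% = growth of vehicle-treated wt1 cultures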; conditions: S. cerevisiae wt1 strain (SPY 50644) growth inhibition, active compounds read high
Summary of the method: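 Vehicle-normalised growth inhibition; strain wt1; compound exposure.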

[3] = NCI Yeast Anticancer Drug Screen. Data for the rad50EPP+ strain (AID 151);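 also: 0% = growth of vehicle-treated control cultures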; conditions: S. cerevisiae rad50 mutant strain, active compounds read high
Summary of the method: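 Growth inhibition read against vehicle controls in rad50EPP+ yeast, a strain altered in DNA damage repair, after compound exposure.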

[4] = NCI Yeast Anticancer Drug Screen. Data for the mgt1 strain (AID 153); conditions: S. cerevisiae mgt1 mutant growth inhibition, active compounds read high
Summary of the method: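 mgt1 yeast grown with test compound; read-out is growth inhibition versus vehicle-treated cultures.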

[5] = NCI Yeast Anticancer Drug Screen. Data for the rad50 strain (AID 155);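 also: 0% = growth of vehicle-only cultures of the same strain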; conditions: S. cerevisiae rad50 strain growth inhibition, active compounds read high
Summary of the method: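 A DNA repair-deficient yeast mutant serves as the test organism; compound-induced growth inhibition is calculated against vehicle-treated cells.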

[6] = NCI Yeast Anticancer Drug Screen. Data for the mec2-1 strain (AID 157); conditions: S. cerevisiae mec2-1 strain, active compounds read high
Summary of the method: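 Yeast mec2-1 mutant treated with compound. Readout: growth inhibition vs vehicle controls.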

[7] = NCI Yeast Anticancer Drug Screen. Data for the rad14 strain (AID 159);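 also: 0% = growth of vehicle-treated control cultures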; conditions: S. cerevisiae rad14 strain growth inhibition, active compounds read high
Summary of the method: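 Vehicle-treated cultures served as the baseline for growth inhibition of a DNA repair-mutant yeast strain exposed to each compound.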

[8] = NCI Yeast Anticancer Drug Screen. Data for the sgs1 mgt1 strain (AID 161);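 also: 0% = growth of cultures given vehicle only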; conditions: S. cerevisiae sgs1 mgt1 strain, active compounds read high
Summary of the method: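 Mutant yeast exposed to compound; growth scored against vehicle-only wells.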

[9] = NCI Yeast Anticancer Drug Screen. Data for the cln2 rad14 strain (AID 165);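 also: 0% = growth equal to vehicle treated cultures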; conditions: S. cerevisiae cln2 rad14 strain, active compounds read high
Summary of the method: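 cln2 rad14 yeast strain; compound exposure; growth inhibition read vs vehicle controls.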

[10] = NCI Yeast Anticancer Drug Screen. Data for the bub3 strain (AID 167); conditions: S. cerevisiae bub3 mutant strain, active compounds read high
Summary of the method: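 Inhibition values come from growth of compound-treated mutant yeast normalised to vehicle-treated controls.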

[11] = NCI Yeast Anticancer Drug Screen. Data for the wt2 strain (AID 169);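 also: 0% = growth of vehicle-treated yeast cultures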; conditions: S. cerevisiae wt2 strain growth inhibition, active compounds read high
Summary of the method: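 Read-out: growth inhibition versus vehicle-treated control cultures after compound exposure of the yeast strain.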

[12] = NCI Yeast Anticancer Drug Screen. Data for the mlh1 strain (AID 171);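 also: 0% = growth of vehicle-treated control cultures of the same strain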; conditions: S. cerevisiae mlh1 strain growth inhibition, active compounds read high
Summary of the method: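 Read-out: growth inhibition versus vehicle controls. Strain: engineered yeast with a defined DNA repair or cell cycle defect, compound-treated.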

[13] = NCI Yeast Anticancer Drug Screen. Data for the sgs1 strain (AID 173);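 also: 0% = growth of vehicle-only control cultures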; conditions: S. cerevisiae sgs1 mutant, active compounds read high
Summary of the method: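 Read-out: yeast growth inhibition relative to vehicle controls, following compound exposure of a strain with a defined DNA repair/cell cycle alteration.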

[14] = NCI Yeast Anticancer Drug Screen. Data for the mlh1 rad18 strain (AID 175); conditions: S. cerevisiae mlh1 rad18 strain growth inhibition, active compounds read high
Summary of the method: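 Yeast w/ defined DNA-repair lesions; compound exposure; growth vs vehicle controls → % inhibition.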

[15] = NCI Yeast Anticancer Drug Screen. Data for the rad18 strain (AID 177); conditions: S. cerevisiae rad18 mutant growth inhibition, active compounds read high
Summary of the method: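 Readout: growth inhibition vs vehicle controls. Cells: genetically altered yeast strain, DNA repair defect.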

[16] = at 5.0 µM (retest, dose inferred, filed as 0.5)
[17] = at 50.0 µM (retest, dose inferred, filed as 5.0)

Measured: growth inhibition

CC(O)=NC(Cc1ccc2ccccc2c1)C(O)=NC(Cc1ccc(Cl)cc1)C(O)=NC(Cc1c[nH]c2ccccc12)C(O)=NC(CO)C(O)=NC(Cc1ccc(O)cc1)C(O)=NC(CCCN=C(N)N)C(O)=NC(CC(C)C)C(O)=NC(CCCN=C(N)N)C(=O)N1CCCC1C(O)=NC(C)C(=N)O (stereo not drawn)
active: [14]; [17] 70%
inactive: [1]; at 1.2 µM -7% | [1]; at 3.7 µM -8% | [1]; at 11.0 µM -4% | [1]; at 33.0 µM 4% | [1]; at 100.0 µM 16% | [2]; at 1.2 µM -2% | [2]; at 3.7 µM -4% | [2]; at 11.0 µM -5% | [2]; at 33.0 µM -3% | [2]; at 100.0 µM -1% | [3]; at 1.2 µM -4% | [3]; at 3.7 µM 2% | [3]; at 11.0 µM 11% | [3]; at 33.0 µM 16% | [3]; at 100.0 µM 11% | [4]; at 1.2 µM -3% | [4]; at 3.7 µM -2% | [4]; at 11.0 µM -4% | [4]; at 33.0 µM -5% | [4]; at 100.0 µM 6% | [5]; at 1.2 µM -5% | [5]; at 3.7 µM -2% | [5]; [16] -9% | [5]; at 11.0 µM 1% | [5]; at 33.0 µM 3% | [5]; [17] 16% | [5]; at 50.0 µM 18.1% | [5]; at 100.0 µM 25% | [6]; at 1.2 µM -2% | [6]; at 3.7 µM -3% | [6]; [16] -14% | [6]; at 11.0 µM -4% | [6]; at 33.0 µM -2% | [6]; [17] -6% | [6]; at 50.0 µM 1.1% | [6]; at 100.0 µM 3% | [7]; at 1.2 µM -5% | [7]; at 3.7 µM 1% | [7]; at 11.0 µM 4% | [7]; at 33.0 µM 7% | [7]; at 100.0 µM 24% | [8]; [16] 2% | [8]; [17] 20% | [8]; at 50.0 µM 3% | [9]; [16] -5% | [9]; [17] 18% | [9]; at 50.0 µM 12.2% | [10]; at 1.2 µM -2% | [10]; at 3.7 µM -1% | [10]; [16] 39% | [10]; at 11.0 µM -4% | [10]; at 33.0 µM -1% | [10]; [17] 32% | [10]; at 50.0 µM 19.9% | [10]; at 100.0 µM 1% | [11]; at 1.2 µM -9% | [11]; at 3.7 µM -10% | [11]; at 11.0 µM -2% | [11]; at 33.0 µM 11% | [11]; at 100.0 µM 2% | [12]; at 1.2 µM -7% | [12]; at 3.7 µM -4% | [12]; at 11.0 µM -3% | [12]; at 33.0 µM 3% | [12]; at 100.0 µM 17% | [13]; at 1.2 µM -21% | [13]; at 3.7 µM -18% | [13]; at 11.0 µM -17% | [13]; at 33.0 µM 3% | [13]; at 100.0 µM 44% | [14]; [16] 52% | [14]; at 50.0 µM 58.4% | [15]; at 1.2 µM -6% | [15]; at 3.7 µM -6% | [15]; at 11.0 µM -3% | [15]; at 33.0 µM 1% | [15]; at 100.0 µM 35%
